Laboratory results taken from publication PMC7862700, “An all-to-all approach to the identification of sequence-specific readers for epigenetic DNA modifications on cytosine”.

How the values were obtained:
Assay in all cases: DAPPL (digital affinity profiling via proximity ligation, sequencing); 10 mM Tris-HCl pH 7.5, 50 mM NaCl, 1 mM DTT, 4% glycerol, room temperature, 30 min; GST-TFs on glutathione beads, 16-mer random dsDNA library, 0.1% formaldehyde crosslink after washing; high values mean tight binding
Conditions in all cases: protein: recombinant; tags: N-terminal GST; dsDNA, one strand shown
[1] = biological target: T1, ERF (Homo sapiens, UniProt P50548 1-548)
T1 sequence: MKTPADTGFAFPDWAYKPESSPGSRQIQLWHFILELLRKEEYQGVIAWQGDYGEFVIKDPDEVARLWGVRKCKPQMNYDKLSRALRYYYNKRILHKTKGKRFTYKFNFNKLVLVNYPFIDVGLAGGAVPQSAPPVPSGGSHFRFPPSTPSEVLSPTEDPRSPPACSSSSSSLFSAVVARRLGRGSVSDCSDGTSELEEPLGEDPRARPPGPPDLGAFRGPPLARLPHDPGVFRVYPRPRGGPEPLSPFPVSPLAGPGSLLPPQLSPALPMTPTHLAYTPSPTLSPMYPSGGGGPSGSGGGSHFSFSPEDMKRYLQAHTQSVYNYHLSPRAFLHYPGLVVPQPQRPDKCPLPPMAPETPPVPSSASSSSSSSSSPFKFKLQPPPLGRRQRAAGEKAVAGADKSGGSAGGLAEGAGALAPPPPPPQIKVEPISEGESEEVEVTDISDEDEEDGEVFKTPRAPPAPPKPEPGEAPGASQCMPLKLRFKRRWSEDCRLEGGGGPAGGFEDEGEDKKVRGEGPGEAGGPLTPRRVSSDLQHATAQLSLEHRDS
Outline: (§1)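 GST fusions of human transcription factors were expressed in yeast and captured with glutathione beads. Once given DNA barcodes and pooled alongside a tag-only sample, they were incubated for 30 min at room temperature with 200 nmole of a random double-stranded 16-mer DNA library in Tris/NaCl/DTT/glycerol buffer, then washed, crosslinked (0.1% formaldehyde), proximity-ligated, PCR-amplified and sequenced on an Illumina NextSeq500. The binding signal of each hexamer is its read frequency for a factor divided by its frequency for the tag-only sample.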

[2] = biological target: T2, ETV3L (Homo sapiens, UniProt Q6ZN32 1-361)
T2 sequence: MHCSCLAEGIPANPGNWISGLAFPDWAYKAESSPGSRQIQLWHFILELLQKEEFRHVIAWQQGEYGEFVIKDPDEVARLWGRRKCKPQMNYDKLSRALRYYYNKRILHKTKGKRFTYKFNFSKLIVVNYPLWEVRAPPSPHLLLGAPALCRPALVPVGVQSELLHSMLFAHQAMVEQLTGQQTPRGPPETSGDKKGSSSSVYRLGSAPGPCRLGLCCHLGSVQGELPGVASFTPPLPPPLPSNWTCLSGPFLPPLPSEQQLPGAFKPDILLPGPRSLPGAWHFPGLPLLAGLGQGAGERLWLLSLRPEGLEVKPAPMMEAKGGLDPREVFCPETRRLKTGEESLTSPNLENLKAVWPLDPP
Outline: as §1

[3] = biological target: T3, ETS2 (Homo sapiens, UniProt P15036 1-469)
T3 sequence: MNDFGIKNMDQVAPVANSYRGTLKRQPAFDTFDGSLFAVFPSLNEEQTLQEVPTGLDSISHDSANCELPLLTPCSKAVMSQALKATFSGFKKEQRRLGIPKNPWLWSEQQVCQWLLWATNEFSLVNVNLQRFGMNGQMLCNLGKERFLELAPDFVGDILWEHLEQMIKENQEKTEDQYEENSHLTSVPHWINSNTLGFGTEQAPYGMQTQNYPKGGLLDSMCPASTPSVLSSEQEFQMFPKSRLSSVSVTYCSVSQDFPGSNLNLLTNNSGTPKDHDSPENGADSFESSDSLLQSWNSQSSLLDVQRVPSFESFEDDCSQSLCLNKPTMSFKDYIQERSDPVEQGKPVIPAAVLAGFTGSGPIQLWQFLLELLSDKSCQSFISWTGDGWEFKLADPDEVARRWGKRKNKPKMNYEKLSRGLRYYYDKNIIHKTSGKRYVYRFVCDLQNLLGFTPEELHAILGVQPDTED
Outline: as §1

[4] = biological target: T4, SPDEF (Homo sapiens, UniProt O95238 1-335)
T4 sequence: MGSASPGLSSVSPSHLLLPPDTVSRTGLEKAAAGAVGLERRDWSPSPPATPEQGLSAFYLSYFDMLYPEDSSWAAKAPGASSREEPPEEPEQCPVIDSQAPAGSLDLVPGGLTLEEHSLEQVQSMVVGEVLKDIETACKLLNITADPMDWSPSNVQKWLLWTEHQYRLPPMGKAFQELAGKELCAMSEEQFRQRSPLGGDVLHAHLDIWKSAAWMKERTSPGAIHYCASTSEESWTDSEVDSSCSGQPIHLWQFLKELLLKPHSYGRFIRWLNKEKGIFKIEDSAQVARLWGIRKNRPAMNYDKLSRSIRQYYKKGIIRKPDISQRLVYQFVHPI
Outline: as §1

[5] = biological target: T5, ETV7 (Homo sapiens, UniProt Q9Y603 1-341)
T5 sequence: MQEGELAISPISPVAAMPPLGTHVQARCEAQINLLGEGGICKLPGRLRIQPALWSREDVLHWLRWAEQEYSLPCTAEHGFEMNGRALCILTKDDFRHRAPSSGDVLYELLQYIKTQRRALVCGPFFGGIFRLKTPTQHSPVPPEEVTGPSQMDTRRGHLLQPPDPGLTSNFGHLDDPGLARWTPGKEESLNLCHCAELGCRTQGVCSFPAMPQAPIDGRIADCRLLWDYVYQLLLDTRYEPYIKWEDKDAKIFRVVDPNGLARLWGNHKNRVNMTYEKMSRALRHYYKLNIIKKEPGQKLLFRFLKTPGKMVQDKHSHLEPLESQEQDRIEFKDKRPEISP
Outline: as §1

[6] = biological target: T6, ELF5 (Homo sapiens, UniProt Q9UKW6-2 1-255)
T6 sequence: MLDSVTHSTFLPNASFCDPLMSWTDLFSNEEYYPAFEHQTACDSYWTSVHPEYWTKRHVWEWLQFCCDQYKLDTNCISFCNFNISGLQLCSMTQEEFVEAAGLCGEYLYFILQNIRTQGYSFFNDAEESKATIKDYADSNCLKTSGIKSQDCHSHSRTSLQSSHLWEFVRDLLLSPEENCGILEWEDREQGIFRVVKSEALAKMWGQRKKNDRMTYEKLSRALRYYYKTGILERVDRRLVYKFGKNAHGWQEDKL
Outline: as §1

[7] = biological target: T7, ETV3 (Homo sapiens, UniProt P41162-2 1-143)
T7 sequence: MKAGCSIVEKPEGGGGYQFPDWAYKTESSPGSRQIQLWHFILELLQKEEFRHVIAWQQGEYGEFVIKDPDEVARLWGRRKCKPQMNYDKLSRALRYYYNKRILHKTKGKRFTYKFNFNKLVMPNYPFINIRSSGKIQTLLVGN
Outline: as §1

[8] = biological target: ETV6 (Homo sapiens, UniProt P41212 1-452)
Sequence of ETV6 (P41212 whole entry): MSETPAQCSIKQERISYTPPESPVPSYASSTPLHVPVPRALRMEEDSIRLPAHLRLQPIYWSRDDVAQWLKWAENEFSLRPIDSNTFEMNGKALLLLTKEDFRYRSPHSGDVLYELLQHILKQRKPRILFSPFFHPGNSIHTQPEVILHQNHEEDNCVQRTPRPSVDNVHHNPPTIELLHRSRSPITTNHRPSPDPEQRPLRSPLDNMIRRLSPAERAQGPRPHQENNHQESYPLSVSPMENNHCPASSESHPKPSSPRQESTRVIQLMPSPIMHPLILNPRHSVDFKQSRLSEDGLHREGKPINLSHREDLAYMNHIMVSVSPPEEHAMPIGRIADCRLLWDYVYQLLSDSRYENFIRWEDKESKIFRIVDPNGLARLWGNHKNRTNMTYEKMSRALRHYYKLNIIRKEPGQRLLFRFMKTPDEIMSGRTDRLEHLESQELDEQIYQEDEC
Outline: as §1

Sequence	binding signal [1]	binding signal [2]	binding signal [3]	binding signal [4]	binding signal [5]	binding signal [6]	binding signal [7]	binding signal [8]
TTACTT	1.49 fold enrichment (6-mer frequency, TF over GST control)	1.37 fold enrichment (6-mer frequency, TF over GST control)	1.48 fold enrichment (6-mer frequency, TF over GST control)	1.45 fold enrichment (6-mer frequency, TF over GST control)	1.43 fold enrichment (6-mer frequency, TF over GST control)	1.54 fold enrichment (6-mer frequency, TF over GST control)	1.58 fold enrichment (6-mer frequency, TF over GST control)	1.62 fold enrichment (6-mer frequency, TF over GST control)
CTCTCA	1.5 fold enrichment (6-mer frequency, TF over GST control)	1.39 fold enrichment (6-mer frequency, TF over GST control)	1.42 fold enrichment (6-mer frequency, TF over GST control)	1.32 fold enrichment (6-mer frequency, TF over GST control)	1.11 fold enrichment (6-mer frequency, TF over GST control)	1.28 fold enrichment (6-mer frequency, TF over GST control)	1.43 fold enrichment (6-mer frequency, TF over GST control)	1.36 fold enrichment (6-mer frequency, TF over GST control)
AAACCC	1.28 fold enrichment (6-mer frequency, TF over GST control)	1.29 fold enrichment (6-mer frequency, TF over GST control)	1.26 fold enrichment (6-mer frequency, TF over GST control)	1.34 fold enrichment (6-mer frequency, TF over GST control)	1.25 fold enrichment (6-mer frequency, TF over GST control)	1.31 fold enrichment (6-mer frequency, TF over GST control)	1.29 fold enrichment (6-mer frequency, TF over GST control)	1.34 fold enrichment (6-mer frequency, TF over GST control)
ACTACC	1.72 fold enrichment (6-mer frequency, TF over GST control)	1.6 fold enrichment (6-mer frequency, TF over GST control)	1.7 fold enrichment (6-mer frequency, TF over GST control)	1.61 fold enrichment (6-mer frequency, TF over GST control)	1.55 fold enrichment (6-mer frequency, TF over GST control)	1.76 fold enrichment (6-mer frequency, TF over GST control)	1.7 fold enrichment (6-mer frequency, TF over GST control)	1.74 fold enrichment (6-mer frequency, TF over GST control)
TTGCCC	1.3 fold enrichment (6-mer frequency, TF over GST control)	1.41 fold enrichment (6-mer frequency, TF over GST control)	1.43 fold enrichment (6-mer frequency, TF over GST control)	1.38 fold enrichment (6-mer frequency, TF over GST control)	1.38 fold enrichment (6-mer frequency, TF over GST control)	1.22 fold enrichment (6-mer frequency, TF over GST control)	1.35 fold enrichment (6-mer frequency, TF over GST control)	1.23 fold enrichment (6-mer frequency, TF over GST control)
ACTTCT	1.35 fold enrichment (6-mer frequency, TF over GST control)	1.65 fold enrichment (6-mer frequency, TF over GST control)	1.4 fold enrichment (6-mer frequency, TF over GST control)	1.21 fold enrichment (6-mer frequency, TF over GST control)	1.5 fold enrichment (6-mer frequency, TF over GST control)	1.58 fold enrichment (6-mer frequency, TF over GST control)	1.36 fold enrichment (6-mer frequency, TF over GST control)	1.58 fold enrichment (6-mer frequency, TF over GST control)
ACTATC	1.21 fold enrichment (6-mer frequency, TF over GST control)	1.15 fold enrichment (6-mer frequency, TF over GST control)	1.19 fold enrichment (6-mer frequency, TF over GST control)	1.18 fold enrichment (6-mer frequency, TF over GST control)	1.19 fold enrichment (6-mer frequency, TF over GST control)	1.13 fold enrichment (6-mer frequency, TF over GST control)	1.13 fold enrichment (6-mer frequency, TF over GST control)	1.1 fold enrichment (6-mer frequency, TF over GST control)
TTAAAC	1.39 fold enrichment (6-mer frequency, TF over GST control)	1.36 fold enrichment (6-mer frequency, TF over GST control)	1.2 fold enrichment (6-mer frequency, TF over GST control)	1.18 fold enrichment (6-mer frequency, TF over GST control)	1.14 fold enrichment (6-mer frequency, TF over GST control)	1.18 fold enrichment (6-mer frequency, TF over GST control)	1.23 fold enrichment (6-mer frequency, TF over GST control)	1.3 fold enrichment (6-mer frequency, TF over GST control)
TATAAT	1.25 fold enrichment (6-mer frequency, TF over GST control)	1.23 fold enrichment (6-mer frequency, TF over GST control)	1.19 fold enrichment (6-mer frequency, TF over GST control)	1.27 fold enrichment (6-mer frequency, TF over GST control)	1.17 fold enrichment (6-mer frequency, TF over GST control)	1.18 fold enrichment (6-mer frequency, TF over GST control)	1.19 fold enrichment (6-mer frequency, TF over GST control)	1.24 fold enrichment (6-mer frequency, TF over GST control)
CACGCT	1.35 fold enrichment (6-mer frequency, TF over GST control)	1.37 fold enrichment (6-mer frequency, TF over GST control)	1.31 fold enrichment (6-mer frequency, TF over GST control)	1.35 fold enrichment (6-mer frequency, TF over GST control)	1.36 fold enrichment (6-mer frequency, TF over GST control)	1.25 fold enrichment (6-mer frequency, TF over GST control)	1.37 fold enrichment (6-mer frequency, TF over GST control)	1.34 fold enrichment (6-mer frequency, TF over GST control)
TTGTGC	1.31 fold enrichment (6-mer frequency, TF over GST control)	1.12 fold enrichment (6-mer frequency, TF over GST control)	1.17 fold enrichment (6-mer frequency, TF over GST control)	1.15 fold enrichment (6-mer frequency, TF over GST control)	1.08 fold enrichment (6-mer frequency, TF over GST control)	1.23 fold enrichment (6-mer frequency, TF over GST control)	1.15 fold enrichment (6-mer frequency, TF over GST control)	1.23 fold enrichment (6-mer frequency, TF over GST control)
AAATAT	1.25 fold enrichment (6-mer frequency, TF over GST control)	1.32 fold enrichment (6-mer frequency, TF over GST control)	1.37 fold enrichment (6-mer frequency, TF over GST control)	1.35 fold enrichment (6-mer frequency, TF over GST control)	1.4 fold enrichment (6-mer frequency, TF over GST control)	1.41 fold enrichment (6-mer frequency, TF over GST control)	1.29 fold enrichment (6-mer frequency, TF over GST control)	1.43 fold enrichment (6-mer frequency, TF over GST control)
TCTGGC	1.31 fold enrichment (6-mer frequency, TF over GST control)	1.11 fold enrichment (6-mer frequency, TF over GST control)	1.21 fold enrichment (6-mer frequency, TF over GST control)	1.15 fold enrichment (6-mer frequency, TF over GST control)	1.24 fold enrichment (6-mer frequency, TF over GST control)	1.08 fold enrichment (6-mer frequency, TF over GST control)	1.06 fold enrichment (6-mer frequency, TF over GST control)	1.19 fold enrichment (6-mer frequency, TF over GST control)
ATCCTG	1.28 fold enrichment (6-mer frequency, TF over GST control)	1.49 fold enrichment (6-mer frequency, TF over GST control)	1.56 fold enrichment (6-mer frequency, TF over GST control)	2.47 fold enrichment (6-mer frequency, TF over GST control)	1.51 fold enrichment (6-mer frequency, TF over GST control)	1.84 fold enrichment (6-mer frequency, TF over GST control)	1.61 fold enrichment (6-mer frequency, TF over GST control)	1.48 fold enrichment (6-mer frequency, TF over GST control)
TTATTG	1.37 fold enrichment (6-mer frequency, TF over GST control)	1.37 fold enrichment (6-mer frequency, TF over GST control)	1.27 fold enrichment (6-mer frequency, TF over GST control)	1.21 fold enrichment (6-mer frequency, TF over GST control)	1.4 fold enrichment (6-mer frequency, TF over GST control)	1.2 fold enrichment (6-mer frequency, TF over GST control)	1.34 fold enrichment (6-mer frequency, TF over GST control)	1.27 fold enrichment (6-mer frequency, TF over GST control)
